The text below walks through data of PubChem BioAssay AID488890 (Southern Research Specialized Biocontainment Screening …, 2010).

The structures appear in SMILES notation. Among all 320,000 compounds or so, about 1,300 (0.41%) were called active. About 3% were inconclusive and are not listed. The rule behind the calls is not given here. Only a sample is shown. Entries with a potency or affinity are not part of this list.

A short description of the assay: growth inhibition of non-replicating M. tuberculosis (AID 488890).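 Note: plate controls were DMSO cells for no effect and high antibiotic wells for full effect.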 Conditions: Mycobacterium tuberculosis non-replicating, at 25 µM, stronger effect = higher value.
For `Cc1ccccc1OCc1n[nH]c(=S)n1-c1ccccc1`, the inhibition is -9.9%.
Take `O=C(COC(=O)c1ccccc1NCCO)NCC1CCCCC1`: the inhibition was determined as 23.3%.
Next, `CCOc1ccc2nc(NC(=O)c3ccoc3C)sc2c1`: 54.7%; `CCOc1ccc2nc(NC(=O)c3cccnc3)sc2c1`: 8.67%.
Next, `CCOc1ccc2nc(NC(=O)c3ccc(C)o3)sc2c1`: 27.5%.
Under `CCOc1ccc2nc(NC(=O)Nc3ccccc3)sc2c1` stands -2.52%; under `COc1ccc(/C=C/C(=O)Oc2cccc(/C=N/NC(=O)Cc3ccc(Br)cc3)c2)cc1`, 23.8%; under `CC(NS(=O)(=O)c1ccc2c(c1)CC(C)N2C(=O)C1CC1)c1ccccc1` (centres undefined), 12.7%.
With `CCCc1cc(=O)[nH]c(SCC(=O)Nc2cc(S(=O)(=O)N3CCOCC3)ccc2N(CC)CC)n1`, the inhibition amounted to 18.9%.
`CCCCn1c(N)c(N(CCOC)C(=O)COc2ccc(C(C)=O)cc2)c(=O)[nH]c1=O`: the inhibition was -6.71%.
Next, `O=C(N/N=C/c1coc2ccccc2c1=O)c1ccncc1`: 76.8%; `O=C(N/N=C/c1cc2c(cc1Cl)OCO2)c1cccc(Br)c1`: -12.4%.
Next, `O=C(N/N=C/c1ccc(F)cc1)c1ccncc1`: 53.7%; `O=C(N/N=C/c1ccc[nH]1)c1ccc([N+](=O)[O-])cc1`: -12.7%.
Next, `O=C(N/N=C/c1ccc[nH]1)c1ccc(O)cc1`: 46.7%; `COc1ccc(C(=O)N/N=C\c2coc3ccccc3c2=O)cc1`: 50.1%.
Regarding `O=C(N/N=C\c1ccc[nH]1)c1cncc(Br)c1`, the inhibition stood at 4.75%.
Under `O=C(N/N=C/c1cc2c(cc1Cl)OCO2)c1ccc2c(c1)OCCO2` stands -6.98%; under `CCOc1cc(C(=O)NCc2ccc(-c3nc4ccccc4o3)cc2)cc(OCC)c1OCC`, 5.09%; under `O=C(Cc1ccc(Cl)cc1)N/N=C/c1ccccc1`, 16.8%.
Turning to `Cc1ccc(/C=N\Nc2cn[nH]c(=O)c2Cl)cc1`, the inhibition was -3.74%.
Next, `CCc1ccccc1Nc1nc2ccccc2n1C`: 43.6%; `CC(C)CNS(=O)(=O)c1ccc(S(=O)(=O)N2CCN(CCC#N)CC2)cc1`: 6.46%; `COc1cccc(/C=N/NC(=O)N/N=C/c2cccc(OC)c2O)c1O`: -1.08%.
Next, `O=C(N/N=C/c1ccccc1)c1ccc2c(c1)OCO2`: 51.5%.
Next, `COc1cc(/C=N/NC(=O)c2ccoc2C)cc(OC)c1O`: -10%; `O=C(N/N=C/c1ccc2c(c1)OCO2)c1ccc2c(c1)OCO2`: 23.3%.
Consider `CCOc1cc(/C=N/NC(=O)c2ccc3c(c2)OCCO3)cc(Br)c1O`, for which the inhibition was 11.1%.
Under `COc1cccc(/C=N/NC(=O)CNC(=O)c2ccc3c(c2)OCCO3)c1O` stands -7.52%; under `CCN(CC(=O)Nc1sc2c(c1C#N)CCC(C)C2)Cc1nc2ccccc2c(=O)[nH]1` (centres undefined), 5.89%; under `NC(=O)C1CCCN1` (centres undefined), 3.98%.
Under `CC1(C)CC(=O)c2cnc(NCC3CCCO3)nc2C1` (centres undefined) stands -8.53%; under `COC(=O)CSc1nnc2c3c4c(sc3nc(-n3nc(C)cc3C)n12)COC(C)(C)C4`, 0.76%; under `O=C1c2ccccc2C(=O)N1CCC#Cc1ccc2cc(CCCO)oc(=O)c2c1`, 12.8%.
Under `CCOc1ccc(OCc2ccc(C(=O)O)o2)cc1` stands 18.9%; under `O=C(c1ccc(COc2ccccc2Cl)o1)N1CCCC1`, -8.31%.
Regarding `CCc1ccc(OCc2ccc(C(=O)NCc3ccccn3)o2)cc1`, the inhibition was 64.5%.
Under `O=C(Nc1ccccn1)c1ccc(COc2ccccc2Cl)o1` stands 72.4%; under `N/C(=N\N=C\c1cccs1)SC1CC(=O)N(c2ccc(Br)cc2)C1=O` (centres undefined), 7.06%; under `Cc1cc(C(=O)N/N=C/c2c[nH]c3ccccc23)c(C)o1`, 4.64%.
Under `Cc1cccc(C)c1NC(=O)Cc1cccs1` stands 3.18%; under `Cc1cc(C)c2nc(SC3CCOC3=O)cc(C)c2c1` (centres undefined), 0.02%; under `CC12CCC(C/C1=N\OC(=O)c1c(F)cccc1F)C2(C)C` (centres undefined), -9.61%.
Next, `CC(=O)Nc1ccc(Oc2nc(C(F)(F)F)nc3ccccc23)cc1`: 1.04%; `COCC1CCCCN1Cc1cn(-c2ccccc2)nc1-c1ccc2c(c1)OCO2` (centres undefined): 0.23%; `CSc1ccccc1NC(=O)c1ccc(N2CCCC2=O)cc1`: 7.7%.
`C=CCN=C1NN=C(c2cc(C)n(CC=C)c2C)CS1`: the inhibition was -5.39%.
Under `C=CCn1c(C)cc(C2=NNC(=NC(C)(C)C)SC2)c1C` stands 27%; under `CC(=O)Nc1ccc(S(=O)(=O)Nc2nccc(C)n2)cc1`, 20.2%.
On to `O=C(Nc1ccccc1F)c1cc(C(=O)Nc2ccccc2F)cc([N+](=O)[O-])c1`, for which the inhibition came to 5.63%.
Under `CN(C)NC(=O)c1ccc([N+](=O)[O-])s1` stands 11.4%.
Next, `Cc1ccnc(NS(=O)(=O)c2ccc(NC(=O)c3ccc(Cl)cc3[N+](=O)[O-])cc2)n1`: -0.5%; `Cc1cccc(C)c1NC(=O)c1ccc([N+](=O)[O-])s1`: 67%; `Cc1cccc(NC(=O)c2cc3cc([N+](=O)[O-])ccc3s2)n1`: 16.8%.
Under `O=c1[nH]c2c(c(=O)n1C1CCCCC1)CCC2` stands -6.62%; under `COC(=O)c1cccc(CSc2nnc(-c3ccco3)n2-c2ccccc2)c1`, 24%.
For `C=CCC(C=C)S(=O)(=O)c1ccc(C)cc1` (centres undefined), the inhibition was -2.81%.
Next, `CCCCCC1CC(/C(C)=N/NC(N)=O)OC1=O` (centres undefined): 9.08%; `COCCNC(=O)COC(=O)CSCc1nc2ccccc2s1`: -4.84%; `CCNC(=O)COC(=O)c1cc(C)nc2ccccc12`: -1.86%.
Under `COCCNC(=O)c1nc2ccccc2s1` stands 52.5%; under `O=C(c1ccc(-c2nc3ccccc3s2)s1)N1CCOCC1`, -4.2%; under `Cc1noc(C)c1COC(=O)c1ccc(-c2nc3ccccc3s2)s1`, 9.44%.
Under `CCN1CCN(C(=O)c2ccc(-c3nc4ccccc4s3)s2)CC1` stands -3.89%; under `O=S(=O)(Nc1ccc2cn[nH]c2c1)c1ccc(C(F)(F)F)cc1`, 21.1%; under `Cc1occc1C(=O)N/N=C/c1cccnc1`, -3.52%.
For the molecule `Cc1ccc(S(=O)(=O)NCc2ccccc2)cc1C(=O)NCCc1ccc(S(N)(=O)=O)cc1`, the inhibition was -1.65%.
For the molecule `CSc1ncc(CN2CCN(C3CCCC3)C(CCO)C2)cn1` (centres undefined), the inhibition was found to be 6.95%.
Next, `Cc1cc2oc(=O)cc(CN(C)Cc3cccc(F)c3)c2cc1C`: 12.8%; `Cc1ccc(/C=C/C(=O)O)cc1S(=O)(=O)NCCCO`: -0.14%; `CCOc1cc(/C=N/NC(=O)Cn2nc([N+](=O)[O-])cc2C)cc(Br)c1OCc1ccccc1C`: -2.93%.
Under `Cc1cc(C)nc(NN2C(=O)C=CC2=O)n1` stands -13.2%; under `C=CCC1(CC=C)CCCN1C(=O)CC1C(=O)NCCN1Cc1cccc(OC)c1OC` (centres undefined), -15.7%.
Under `COC(=O)c1ccc(NC(=O)c2cccc(NC(=O)c3ccccc3)c2)cc1` stands 32%.
